According to publication PMC5540273 (PLoS ONE, 2017):

Experiments:
Conditions in all cases: concentration: 1 μM, replicates: in singlicate; n = 1
[1] = tested on: RPS6KA4(Kin.Dom.1-N-terminal)
[2] = tested on: RPS6KA4(Kin.Dom.2-C-terminal)
[3] = tested on: RPS6KA5(Kin.Dom.1-N-terminal)
[4] = tested on: RPS6KA5(Kin.Dom.2-C-terminal)
[5] = tested on: T1, RSK1(Kin.Dom.1-N-terminal)
T1 construct: gene RPS6KA1

[6] = tested on: T2, RSK1(Kin.Dom.2-C-terminal)
T2 construct: gene RPS6KA1

[7] = tested on: T3, RSK2(Kin.Dom.1-N-terminal)
T3 construct: gene RPS6KA3

[8] = tested on: T4, RSK2(Kin.Dom.2-C-terminal)
T4 construct: gene RPS6KA3

[9] = tested on: T5, RSK3(Kin.Dom.1-N-terminal)
T5 construct: gene RPS6KA2

[10] = tested on: T6, RSK3(Kin.Dom.2-C-terminal)
T6 construct: gene RPS6KA2
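Also: KINOMEscan kinase panel screen.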

| SMILES | %Inh [1] [%] | %Inh [2] [%] | %Inh [3] [%] | %Inh [4] [%] | %Inh [5] [%] | %Inh [6] [%] | %Inh [7] [%] | %Inh [8] [%] | %Inh [9] [%] | %Inh [10] [%] |
| --- | --- | --- | --- | --- | --- | --- | --- | --- | --- | --- |
| COc1cccc2c(-c3ccncc3)c(-c3ccc(F)cc3)nn12 [GW468513] | 4 | 0 | 23 | 0 | 0 | 48 | 0 | 20 | 3 | 0 |
| CC(=O)Nc1cn2nc(Oc3cccc(NC(=O)c4cccc(C(F)(F)F)c4)c3)ccc2n1 | 47 | 0 | 0 | 6 | 0 | 0 | 0 | 30 | 0 | 5 |
| N#CC1(c2cccc(C(=O)Nc3cccc(Oc4ccc5nc(NC(=O)C6CC6)sc5n4)c3)c2)CC1 | 0 | 2 | 0 | 0 | 0 | 25 | 15 | 1 | 25 | 21 |
| O=C(Nc1n[nH]c2cc(-c3cccs3)ccc12)C1CC1 [SB-731284] | 0 | 11 | 0 | 0 | 8 | 0 | 41 | 0 | 0 | 0 |
| Cc1ccc(O)cc1Nc1ccnc2ccc(C(C)(C)C)cc12 [GW856805] | 4 | 9 | 2 | 8 | 30 | 0 | 39 | 32 | 16 | 0 |
| c1ccc(Oc2ccc(Nc3ccnc4cc(-c5ccc(CN6CCCCC6)o5)ccc34)cc2)nc1 [GW567143] | 13 | 0 | 0 | 0 | 22 | 0 | 0 | 20 | 3 | 0 |
| CN(C)CCOc1ccc(-c2cc(-c3ccc(Cl)c(O)c3)c(-c3ccncc3)[nH]2)cc1.Cl.Cl [SB-684387] | 0 | 23 | 0 | 33 | 10 | 23 | 3 | 8 | 4 | 0 |
| COc1cc(Nc2nccc(N3CCC(NC(=O)Nc4ccc5c(c4)OCO5)C3)n2)cc(OC)c1OC (stereo not drawn) [GSK1379766] | 0 | 0 | 1 | 18 | 22 | 2 | 5 | 0 | 10 | 5 |
| COc1cccc(-c2nc(-c3ccccc3)[nH]c2-c2ccncc2)c1 [SB-610250] | 2 | 0 | 7 | 41 | 19 | 7 | 12 | 26 | 11 | 0 |
